The text below walks through data of PubChem BioAssay (EPA / NIEHS).

Values joined by “and” are separate entries in the source; they are usually repeats but may differ in a detail not shown here. Equal entries are not always repeated. Records with an inconclusive call do not appear. More than one record can exist for a structure, and the calls need not agree. Active and inactive are the calls of the source. How the source made its calls: active means hit-call score of the fitted dose curve at least 0.9, where 1 is the maximum; inconclusive means response in the unintended direction; inactive means score below 0.9.

For orientation: AC50 means the concentration at which the activity in the assay is half-maximal.

Chain of Nuclear receptor subfamily 1 group I member 2 (Homo sapiens) (O75469 whole entry, looked up, the tested form may be a part): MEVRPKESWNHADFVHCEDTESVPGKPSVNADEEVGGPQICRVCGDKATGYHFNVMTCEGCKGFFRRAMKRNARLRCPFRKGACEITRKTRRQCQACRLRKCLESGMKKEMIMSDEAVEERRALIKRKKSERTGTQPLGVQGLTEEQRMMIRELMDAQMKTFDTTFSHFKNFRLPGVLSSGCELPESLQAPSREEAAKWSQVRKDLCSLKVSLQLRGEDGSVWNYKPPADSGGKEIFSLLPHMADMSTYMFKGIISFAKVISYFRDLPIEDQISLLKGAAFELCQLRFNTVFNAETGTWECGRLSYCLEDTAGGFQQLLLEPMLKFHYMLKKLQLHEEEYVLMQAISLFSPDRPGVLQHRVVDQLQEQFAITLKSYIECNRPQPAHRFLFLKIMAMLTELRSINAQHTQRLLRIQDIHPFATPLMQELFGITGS

The target of the first assay is Peroxisome proliferator-activated receptor gamma (Homo sapiens) (UniProt P37231). As to the kind of experiment: ATG_PPARg_TRANS: Attagene TRANS-FACTORIAL HepG2 Assay for human Peroxisome Proliferator-activated Receptor-gamma (PPARg) (AID 2283007). The essentials: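 Liver-derived HepG2 cells expressing an exogenous NR-Gal4 chimera alongside GAL4-UAS reporter genes; 24 h exposure. Fluorescence of reporter RT-PCR products, separated by capillary electrophoresis, gives mRNA induction relative to DMSO.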
Chain of Peroxisome proliferator-activated receptor gamma (Homo sapiens) (P37231 whole entry, looked up, the tested form may be a part): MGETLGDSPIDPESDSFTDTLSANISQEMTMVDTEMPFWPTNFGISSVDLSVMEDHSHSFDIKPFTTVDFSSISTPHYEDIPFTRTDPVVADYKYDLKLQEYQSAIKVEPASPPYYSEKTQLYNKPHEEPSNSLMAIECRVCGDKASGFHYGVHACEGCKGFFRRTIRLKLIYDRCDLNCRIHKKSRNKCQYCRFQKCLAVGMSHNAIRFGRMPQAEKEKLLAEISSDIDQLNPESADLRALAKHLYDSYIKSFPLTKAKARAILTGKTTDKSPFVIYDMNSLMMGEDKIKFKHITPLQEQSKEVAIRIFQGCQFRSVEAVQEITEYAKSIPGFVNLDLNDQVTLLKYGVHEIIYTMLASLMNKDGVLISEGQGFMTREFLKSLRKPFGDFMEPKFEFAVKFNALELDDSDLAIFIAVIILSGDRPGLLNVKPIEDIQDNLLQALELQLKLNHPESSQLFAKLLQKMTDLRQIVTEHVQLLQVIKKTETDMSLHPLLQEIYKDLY
Turning to `CCc1ccccc1O`, the outcome was inactive.

For the molecule `OCC1CCC(CO)CC1` (centres undefined), the molecule was classed as inactive.

In the case of `CCCCCCCCCCCCOC(=O)c1cc(O)c(O)c(O)c1`, the AC50 is 20.8 µM (active).

Turning to `O=C(C=C(O)C(F)(F)F)C(F)(F)F`, the molecule was classed as inactive.

For the molecule `Cc1cncc(C)c1`, the molecule was classed as inactive.

`O=CC(F)(F)C(F)(F)C(F)(F)C(F)F`: the call was inactive.

For the molecule `Oc1cccc2c(O)cccc12`, the AC50 was 48.4 µM (active).

`CCCCc1ccc2ccccc2c1S(=O)(=O)O`: the AC50 was 45.4 µM (active).

As for `CCOCCOCC`, the call was inactive.

Turning to `Nc1cc(Cl)c(-c2cc(Cl)c(N)cc2Cl)cc1Cl`, the AC50 was 14.5 µM (active).

With `CC(C)c1c(C(=O)Nc2ccccc2)c(-c2ccccc2)c(-c2ccc(F)cc2)n1CC[C@@H](O)C[C@@H](O)CC(=O)O`, the AC50 was 20.3 µM (active) and 19.6 µM (active).

As to `Cc1cc(=O)oc2cc(O)ccc12`, the result was inactive.

In the case of `Cc1cc(C(=C2C=CC(=Nc3ccc(S(=O)(=O)O)cc3)C=C2)c2ccc(Nc3ccc(S(=O)(=O)O)cc3)cc2)cc(S(=O)(=O)O)c1N`, the result was inactive.

`O=C1C=CC(=O)N1c1cccc(N2C(=O)C=CC2=O)c1`: the call was inactive.

As to `CCCCCCCCCCCC[N+](C)(C)Cc1ccccc1`, the outcome was inactive.

As to `FC(F)=C(F)C(F)(F)C(F)(F)C(F)(F)C(F)F`, the molecule was called inactive.

For the molecule `CCC(=O)O`, the call was inactive.

Turning to `O=C(Nc1ccc(Cl)c(Cl)c1)c1cc(Cl)cc(Cl)c1O`, the half-maximal activity concentration (AC50) is 4.33 µM (active).

As for `CCCCCCC(C)(C)C(=O)O`, the AC50 was 46.3 µM (active).

Another assay deals with Nuclear receptor subfamily 1 group I member 2 (Homo sapiens) (UniProt O75469). As to the kind of experiment: ATG_PXR_TRANS: Attagene TRANS-FACTORIAL HepG2 Assay for human Pregnane X Receptor (PXR) (AID 2283008). In a few lines:
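Read-out is fluorescence of labelled reporter cDNA fragments separated by capillary electrophoresis after RT-PCR and HpaI digestion. Source: HepG2 cells carrying PXR-GAL4/UAS reporter constructs, treated 24 h; activity fitted upward relative to DMSO.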
As to `CCO[Si](C)(C)OCC`, the molecule was classed as inactive.

As to `O=C(F)C(F)(F)C(F)(F)C(F)(F)C(=O)F`, the result was inactive.

Regarding `COCC1CCC(CO)CC1` (centres undefined), the result was inactive.

Regarding `O=CC(F)(F)C(F)(F)C(F)(F)F`, the result was inactive.

For the molecule `NS(=O)(=O)O`, the molecule was classed as inactive.

For `COC(=O)CC(C(C)=O)C(=O)OC` (centres undefined), the molecule was classed as inactive.

Regarding `CCC1CO1` (centres undefined), the result was inactive.

With `O=c1cc(-c2ccccc2)oc2ccc3ccccc3c12`, the AC50 is 5.62 µM (active) and the result was inactive.

Regarding `C=C(c1ccc(C(=O)O)cc1)c1cc2c(cc1C)C(C)(C)CCC2(C)C`, the outcome was inactive.

On to `O=S(=O)(O)c1ccccc1`, for which the molecule was classed as inactive.

In the case of `CCCCCC(C)OC(=O)COc1ccc(Cl)c2cccnc12` (centres undefined), the molecule was called inactive.

For `CCc1cccc(CC)c1N(COC)C(=O)CS(=O)(=O)O`, the AC50 is 7.05 µM (active).

`CCCCCCCCC1CCC(=O)O1` (centres undefined): the call was inactive.

`CNNCc1ccc(C(=O)NC(C)C)cc1`: the outcome was inactive.

As for `CCc1ccccc1O`, the AC50 was 15.7 µM (active).

For the molecule `CCCCCCCCCCCCOC(=O)c1cc(O)c(O)c(O)c1`, the AC50 is 10.6 µM (active).

Regarding `O=C(C=C(O)C(F)(F)F)C(F)(F)F`, the molecule was called inactive.

Turning to `Cc1cncc(C)c1`, the outcome was inactive.

On to `O=CC(F)(F)C(F)(F)C(F)(F)C(F)F`, for which the call was inactive.

With `Oc1cccc2c(O)cccc12`, the outcome was inactive.

On to `CCCCc1ccc2ccccc2c1S(=O)(=O)O`, for which the AC50 is 2.67 µM (active).

As to `CCOCCOCC`, the call was inactive.

On to `Nc1cc(Cl)c(-c2cc(Cl)c(N)cc2Cl)cc1Cl`, for which the AC50 is 4.7 µM (active).

Regarding `CC(C)c1c(C(=O)Nc2ccccc2)c(-c2ccccc2)c(-c2ccc(F)cc2)n1CC[C@@H](O)C[C@@H](O)CC(=O)O`, the AC50 was 9.99 µM (active).

On to `Cc1cc(=O)oc2cc(O)ccc12`, for which the AC50 is 12 µM (active) and the outcome was inactive.

Take `Cc1cc(C(=C2C=CC(=Nc3ccc(S(=O)(=O)O)cc3)C=C2)c2ccc(Nc3ccc(S(=O)(=O)O)cc3)cc2)cc(S(=O)(=O)O)c1N`: the result was inactive.

Regarding `O=C1C=CC(=O)N1c1cccc(N2C(=O)C=CC2=O)c1`, the molecule was classed as inactive.

In the case of `CCCCCCCCCCCC[N+](C)(C)Cc1ccccc1`, the outcome was inactive.

In the case of `FC(F)=C(F)C(F)(F)C(F)(F)C(F)(F)C(F)F`, the result was inactive.

Take `CCC(=O)O`: the outcome was inactive.

In the case of `O=C(Nc1ccc(Cl)c(Cl)c1)c1cc(Cl)cc(Cl)c1O`, the AC50 is 2.74 µM (active).

For a further assay, the target named is human Retinoic Acid Receptor gamma (RARg), RARG (gene 5916) (UniProt P13631). As to the kind of experiment: ATG_RARg_TRANS: Attagene TRANS-FACTORIAL HepG2 Assay for human Retinoic Acid Receptor gamma (RARg) (AID 2283009).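 On AC50: AC50 is for reporter induction above DMSO meaning RARg activation.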 In a few lines: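 HepG2 transiently transfected with GAL4-UAS reporter units and chimeric NR-Gal4 constructs; 24 h compound exposure. Reporter mRNA quantified by RT-PCR, FAM labeling, HpaI digestion and capillary electrophoresis; gain-of-signal versus DMSO.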
Chain of human Retinoic Acid Receptor gamma (RARg), RARG (gene 5916) (P13631 whole entry, looked up, the tested form may be a part): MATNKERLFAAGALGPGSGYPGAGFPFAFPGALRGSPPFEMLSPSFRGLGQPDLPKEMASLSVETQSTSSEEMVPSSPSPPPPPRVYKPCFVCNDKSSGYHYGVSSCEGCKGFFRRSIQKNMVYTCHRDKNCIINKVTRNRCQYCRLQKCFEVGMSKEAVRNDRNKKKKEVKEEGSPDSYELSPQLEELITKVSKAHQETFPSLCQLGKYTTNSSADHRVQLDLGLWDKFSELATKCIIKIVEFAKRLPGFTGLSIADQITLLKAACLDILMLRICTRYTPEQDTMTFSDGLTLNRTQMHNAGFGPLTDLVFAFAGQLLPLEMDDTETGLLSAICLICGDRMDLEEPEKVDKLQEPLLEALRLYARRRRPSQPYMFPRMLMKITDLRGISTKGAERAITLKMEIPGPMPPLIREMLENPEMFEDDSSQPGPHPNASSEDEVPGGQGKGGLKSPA
As for `O=S(=O)(O)c1ccccc1`, the call was inactive.

On to `CCCCCC(C)OC(=O)COc1ccc(Cl)c2cccnc12` (centres undefined), for which the call was inactive.

For `CCc1ccccc1O`, the result was inactive.

Regarding `OCC1CCC(CO)CC1` (centres undefined), the molecule was called inactive.

For the molecule `O=C(C=C(O)C(F)(F)F)C(F)(F)F`, the result was inactive.

Turning to `O=C1C=CC(=O)N1c1cccc(N2C(=O)C=CC2=O)c1`, the outcome was inactive.

For the molecule `CCCCCCCCCCCC[N+](C)(C)Cc1ccccc1`, the AC50 was 155 µM (active).

With `O=C(Nc1ccc(Cl)c(Cl)c1)c1cc(Cl)cc(Cl)c1O`, the result was inactive.

In the case of `CCCCCCC(C)(C)C(=O)O`, the outcome was inactive.

The target of a further assay is human RAR-related Orphan Receptor beta (RORb), RORB (gene 6096) (UniProt Q92753). The assay can be described thus: ATG_RORb_TRANS: Attagene TRANS-FACTORIAL HepG2 Assay for human RAR-related Orphan Receptor beta (RORb) (AID 2283010). In a few lines: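 HepG2 cells transiently transfected with GAL4-UAS reporter units expressing chimeric NR-Gal4 protein; reporter mRNA measured 24 h after dosing by RT-PCR, 6-FAM labelling and capillary electrophoresis. Gain-of-signal fitted relative to DMSO baseline.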
Chain of human RAR-related Orphan Receptor beta (RORb), RORB (gene 6096) (Q92753 whole entry, looked up, the tested form may be a part): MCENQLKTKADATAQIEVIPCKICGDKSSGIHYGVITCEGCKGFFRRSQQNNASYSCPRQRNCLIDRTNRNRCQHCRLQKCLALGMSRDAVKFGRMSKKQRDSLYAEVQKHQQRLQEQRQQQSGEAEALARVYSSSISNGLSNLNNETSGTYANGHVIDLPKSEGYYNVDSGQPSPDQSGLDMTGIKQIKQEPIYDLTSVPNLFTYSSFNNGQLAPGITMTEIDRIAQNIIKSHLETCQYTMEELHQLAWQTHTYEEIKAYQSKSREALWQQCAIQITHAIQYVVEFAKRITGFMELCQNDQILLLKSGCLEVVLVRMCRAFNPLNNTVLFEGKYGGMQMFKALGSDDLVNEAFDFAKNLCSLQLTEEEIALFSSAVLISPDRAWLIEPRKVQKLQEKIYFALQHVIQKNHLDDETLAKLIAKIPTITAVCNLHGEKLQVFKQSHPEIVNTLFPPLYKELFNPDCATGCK
`O=CC(F)(F)C(F)(F)C(F)(F)F`: the outcome was inactive.

For the molecule `NS(=O)(=O)O`, the molecule was called inactive.

With `CCC1CO1` (centres undefined), the call was inactive.

For `CC1=CC(=O)c2ccccc2C1=O`, the call was inactive.

On to `O=c1cc(-c2ccccc2)oc2ccc3ccccc3c12`, for which the result was inactive.

Turning to `O=S(=O)(O)c1ccccc1`, the result was inactive.

As for `CCCCCCCCC1CCC(=O)O1` (centres undefined), the result was inactive.

With `CNNCc1ccc(C(=O)NC(C)C)cc1`, the call was inactive.

Turning to `O=CC(F)(F)C(F)(F)C(F)(F)C(F)F`, the molecule was classed as inactive.

As for `Oc1cccc2c(O)cccc12`, the outcome was inactive.

Turning to `CCCCc1ccc2ccccc2c1S(=O)(=O)O`, the molecule was classed as inactive.

Take `CCOCCOCC`: the result was inactive.

For the molecule `Nc1cc(Cl)c(-c2cc(Cl)c(N)cc2Cl)cc1Cl`, the result was inactive.

Consider `Cc1cc(=O)oc2cc(O)ccc12`, for which the molecule was classed as inactive.

With `Cc1cc(C(=C2C=CC(=Nc3ccc(S(=O)(=O)O)cc3)C=C2)c2ccc(Nc3ccc(S(=O)(=O)O)cc3)cc2)cc(S(=O)(=O)O)c1N`, the outcome was inactive.

As to `CCCCCCCCCCCC[N+](C)(C)Cc1ccccc1`, the result was inactive.

For the molecule `FC(F)=C(F)C(F)(F)C(F)(F)C(F)(F)C(F)F`, the molecule was classed as inactive.

Take `O=C(Nc1ccc(Cl)c(Cl)c1)c1cc(Cl)cc(Cl)c1O`: the molecule was called inactive.
